Experimental data from PubChem BioAssay (Tox21).
Records with an inconclusive call do not appear. The source made the active and inactive calls. Unless noted, the call rests on the fitted dose curve.

Key:
[1] = Nuclear factor erythroid 2-related factor 2/antioxidant responsive element (Nrf2/ARE) small molecule agonists: qHTS cell viability counter screen in human keratinocytes (AID 1919968; active means well fitted curve in the direction sought with a large enough effect in the repeat runs; an effect the other way counts as inactive or inconclusive; further: nearly all actives have a fitted effect of over 55% in size)
How it was run: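 After a 5 h attachment period, ARE-reporter keratinocytes were dosed with compounds in DMSO and then cultured 23 h at 37 C. Cell viability came from CellTiter-Fluor signal read after a further 1 h.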

[2] = Nuclear factor erythroid 2-related factor 2/antioxidant responsive element (Nrf2/ARE) small molecule agonists: luciferase reporter gene qHTS assay in human keratinocytes (AID 1919969); further: nearly all actives have a fitted effect of over 35% in size
[3] = target: Gonadotropin-releasing hormone receptor (Homo sapiens) (UniProt P30968); test: Human gonadotropin-releasing hormone receptor (GnRHR) small molecule agonists, calcium flux assay in GnRHR-HEK293 cells (AID 1920063); further: nearly all actives have a fitted effect of over 35% in size
Chain of Gonadotropin-releasing hormone receptor (Homo sapiens) (P30968 whole entry, looked up): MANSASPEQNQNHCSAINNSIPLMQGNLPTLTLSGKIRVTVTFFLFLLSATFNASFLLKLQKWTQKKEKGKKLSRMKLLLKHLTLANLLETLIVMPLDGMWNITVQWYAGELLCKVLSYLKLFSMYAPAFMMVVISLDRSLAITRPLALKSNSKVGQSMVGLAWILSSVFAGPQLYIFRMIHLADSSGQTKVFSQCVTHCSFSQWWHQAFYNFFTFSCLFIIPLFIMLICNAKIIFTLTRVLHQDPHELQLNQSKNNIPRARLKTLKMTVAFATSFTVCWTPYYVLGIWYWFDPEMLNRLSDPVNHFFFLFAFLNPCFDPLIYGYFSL
How it was run: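 We seeded human GnRHR-expressing HEK293 cells for 18 hours, loaded them with calcium dye for an hour at 37 C, added test compounds, and recorded fluorescence intensity kinetically for three minutes.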

[4] = target: KiSS-1 receptor (Homo sapiens) (UniProt Q969F8); test: Human kisspeptin (KISS1R) small molecule agonists, calcium flux assay in KISS1R-HEK293 cells (AID 1920064; active means well fitted curve in the direction sought with a large enough effect in the repeat runs; an effect the other way counts as inactive or inconclusive)
Chain of KiSS-1 receptor (Homo sapiens) (Q969F8 whole entry, looked up): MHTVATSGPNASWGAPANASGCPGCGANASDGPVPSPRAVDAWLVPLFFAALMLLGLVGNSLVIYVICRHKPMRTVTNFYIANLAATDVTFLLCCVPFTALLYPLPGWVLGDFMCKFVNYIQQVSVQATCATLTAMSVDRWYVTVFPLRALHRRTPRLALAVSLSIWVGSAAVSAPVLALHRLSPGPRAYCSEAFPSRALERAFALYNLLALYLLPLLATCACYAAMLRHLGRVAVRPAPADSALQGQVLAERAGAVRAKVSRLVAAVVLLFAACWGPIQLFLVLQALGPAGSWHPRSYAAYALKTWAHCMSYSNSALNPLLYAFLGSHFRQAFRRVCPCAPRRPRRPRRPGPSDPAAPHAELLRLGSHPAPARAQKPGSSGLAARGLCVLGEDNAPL
How it was run: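 Kinetic calcium assay, 1 s sampling over 3 min at Ex/Em 480/540, in HEK293 cells engineered with human KISS1R; compounds delivered in DMSO after 1 h dye loading.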

[5] = G protein-coupled receptor (GPCR) small molecule agonists, calcium flux assay: HEK293 wild type cell line counter screen (AID 1920065)
How it was run: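 Calcium-sensitive dye, loaded 1 h at 37 C into cells cultured 18 h, reports compound-evoked calcium release as fluorescence (Ex/Em 480/540), measured over 3 min. Agonist mode; 15-point titrations, triplicate.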

[6] = p53 small molecule agonists, cell-based qHTS assay with human liver microsomes (AID 1963577);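 further: p53 response element beta-lactamase reporter cells with liver microsomes plus NADPH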
How it was run: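 p53RE-bla cells; 5 h settle, 37 C/5% CO2; cpd + HLM 0.5 mg/mL + NADPH 0.5 mg/mL (final); 16 h 37 C; LiveBLAzer 2 h RT dark; fluorescence readout.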

[7] = p53 small molecule agonists, cell-based qHTS assay with rat liver microsomes (AID 1963578)
How it was run: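 Rat liver microsome activation: microsomes 0.5 mg/mL, NADPH 0.5 mg/mL final; p53RE-bla cells, 16 h 37 C; LiveBLAzer readout, 2 h RT dark.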

[8] = p53 small molecule agonists, cell-based qHTS assay with human liver microsomes: qHTS cell viability counter screen (AID 1963579); further: nearly all actives have a fitted effect of over 45% in size
How it was run: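 Luminescent CellTiter-Glo read-out, 30 min at room temperature, gauged cytotoxicity in p53RE-bla cells exposed 16 h at 37 C to DMSO-dissolved compounds with metabolic activation by human liver microsomes and NADPH, each 0.5 mg/mL final.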

[9] = p53 small molecule agonists, cell-based qHTS assay with rat liver microsomes: qHTS cell viability counter screen (AID 1963580); further: nearly all actives have a fitted effect of over 45% in size
How it was run: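 p53RE-bla HCT-116 cells were exposed 16 h at 37 C to compounds with rat liver microsomes (0.5 mg/mL) and NADPH (0.5 mg/mL). Viability was measured in the same wells as ATP content by CellTiter-Glo luminescence.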

[10] = p53 small molecule agonists, cell-based qHTS assay: qHTS cell viability counter screen (AID 1963581); further: nearly all actives have a fitted effect of over 45% in size
How it was run: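 Following 5 h attachment, HCT-116 p53RE-bla cells took up compound for 16 h at 37 C; the reporter was read with B/G FRET substrate (2 h RT), and viability then via CellTiter-Glo ATP luminescence.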

[11] = p53 small molecule agonists, cell-based qHTS assay (AID 1963582; active means well fitted activation curve with a large enough effect in the signal ratio in the repeat runs, not every such curve was filed as active; the % refers to the signal ratio)
How it was run: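 In this cell-based concentration-response screen, a p53 response element drives beta-lactamase; cells received DMSO-borne compounds after 5 h culture and were incubated a further 16 h before FRET substrate development.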

[12] = target: 5-hydroxytryptamine receptor 2A (Homo sapiens) (UniProt P28223); test: 5-hydroxytryptamine receptor 2A (HTR2A) small molecule antagonists, cell-based qHTS assay (AID 1963586); further: nearly all actives have a fitted effect of over 45% in size
Chain of 5-hydroxytryptamine receptor 2A (Homo sapiens) (P28223 whole entry, looked up): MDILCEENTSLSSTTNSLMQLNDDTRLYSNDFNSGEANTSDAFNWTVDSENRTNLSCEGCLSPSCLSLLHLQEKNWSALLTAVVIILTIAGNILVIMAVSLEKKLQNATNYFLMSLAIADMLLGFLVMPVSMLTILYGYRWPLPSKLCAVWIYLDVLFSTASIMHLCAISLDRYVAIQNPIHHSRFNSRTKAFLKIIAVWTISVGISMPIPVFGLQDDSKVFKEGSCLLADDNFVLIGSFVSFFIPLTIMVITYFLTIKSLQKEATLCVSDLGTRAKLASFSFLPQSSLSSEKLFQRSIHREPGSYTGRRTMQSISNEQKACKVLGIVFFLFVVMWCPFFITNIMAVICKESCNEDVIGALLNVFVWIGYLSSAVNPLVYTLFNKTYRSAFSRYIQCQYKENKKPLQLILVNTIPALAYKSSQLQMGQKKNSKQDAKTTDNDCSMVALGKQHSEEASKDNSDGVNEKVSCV
How it was run: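 Antagonist-mode intracellular calcium assay: DOI (4 nM) added after 5 min compound pre-incubation at room temperature to dye-loaded HTR2A-CHO cells. Fluorescence followed for 3 min, sampled every second.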

[13] = target: 5-hydroxytryptamine receptor 2A (Homo sapiens) (UniProt P28223); test: 5-hydroxytryptamine receptor 2A (HTR2A) small molecule agonists, cell-based qHTS assay (AID 1963587); further: nearly all actives have a fitted effect of over 30% in size
How it was run: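 CHO cells stably expressing human HTR2A, plated 18 h, loaded with calcium dye 1 h at 37 C. Agonist mode: compounds added and intracellular calcium fluorescence recorded kinetically for 2 min at 1 sec intervals.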

[14] = target: Muscarinic acetylcholine receptor M1 (Homo sapiens) (UniProt P11229); test: Cholinergic receptor muscarinic 1 (CHRM1) small molecule antagonists, cell-based qHTS assay (AID 1963588); further: nearly all actives have a fitted effect of over 40% in size
Chain of Muscarinic acetylcholine receptor M1 (Homo sapiens) (P11229 whole entry, looked up): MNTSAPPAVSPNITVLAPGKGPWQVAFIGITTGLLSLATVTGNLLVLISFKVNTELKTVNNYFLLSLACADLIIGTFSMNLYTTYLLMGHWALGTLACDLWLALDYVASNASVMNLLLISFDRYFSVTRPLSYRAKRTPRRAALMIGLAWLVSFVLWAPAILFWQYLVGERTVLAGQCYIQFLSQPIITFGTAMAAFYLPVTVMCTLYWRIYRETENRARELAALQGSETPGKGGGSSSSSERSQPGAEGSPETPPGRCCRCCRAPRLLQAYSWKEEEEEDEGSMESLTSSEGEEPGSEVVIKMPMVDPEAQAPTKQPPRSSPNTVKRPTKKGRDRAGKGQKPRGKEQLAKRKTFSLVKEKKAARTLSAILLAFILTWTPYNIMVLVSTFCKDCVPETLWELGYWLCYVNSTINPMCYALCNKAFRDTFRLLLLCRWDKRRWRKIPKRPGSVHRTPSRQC
How it was run: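 CHRM1-CHO calcium-flux assay, antagonist mode. Cells were seeded 18 h, dye-loaded 1 h at 37 C and given compound for 5 min at RT, then acetylcholine was added at 50nM. FDSS fluorescence was read 3 min; 15 concentrations, three runs.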

[15] = target: Muscarinic acetylcholine receptor M1 (Homo sapiens) (UniProt P11229); test: Cholinergic receptor muscarinic 1 (CHRM1) small molecule agonists, cell-based qHTS assay (AID 1963589); further: nearly all actives have a fitted effect of over 35% in size
How it was run: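 Measures agonist-induced intracellular calcium rise. Stable human CHRM1 CHO line, 1 h dye load at 37 C, compounds from DMSO, kinetic fluorescence read.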

[16] = cAMP Responsive Elements (CRE) small molecule agonists, cell-based qHTS assay (AID 1963590)
How it was run: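 A CRE-responsive beta-lactamase reporter in HEK 293T cells was used. Treatment ran 3 h at 37 C; detection used LiveBLAzer B/G FRET substrate for 2 h at room temperature.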

[17] = cAMP Responsive Elements (CRE) small molecule antagonists, cell-based qHTS assay (AID 1963591; active means well fitted inhibition curve with a large enough effect in the signal ratio in the repeat runs, not every such curve was filed as active; the % refers to the signal ratio)
How it was run: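 HEK293T cells carrying a CRE-driven beta-lactamase reporter receive compound and NKH477 (0.25 uM final) for 3 h. Fluorescence from LiveBLAzer B/G FRET substrate is read after 2 h at room temperature.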

[18] = target: Beta-2 adrenergic receptor (Homo sapiens) (UniProt P07550); test: Adrenergic beta2 receptor (ADRB2) small molecule antagonists, cell-based qHTS assay (AID 1963592); further: series mostly up to about 92 µM; nearly all actives have a fitted effect of over 50% in size
Chain of Beta-2 adrenergic receptor (Homo sapiens) (P07550 whole entry, looked up): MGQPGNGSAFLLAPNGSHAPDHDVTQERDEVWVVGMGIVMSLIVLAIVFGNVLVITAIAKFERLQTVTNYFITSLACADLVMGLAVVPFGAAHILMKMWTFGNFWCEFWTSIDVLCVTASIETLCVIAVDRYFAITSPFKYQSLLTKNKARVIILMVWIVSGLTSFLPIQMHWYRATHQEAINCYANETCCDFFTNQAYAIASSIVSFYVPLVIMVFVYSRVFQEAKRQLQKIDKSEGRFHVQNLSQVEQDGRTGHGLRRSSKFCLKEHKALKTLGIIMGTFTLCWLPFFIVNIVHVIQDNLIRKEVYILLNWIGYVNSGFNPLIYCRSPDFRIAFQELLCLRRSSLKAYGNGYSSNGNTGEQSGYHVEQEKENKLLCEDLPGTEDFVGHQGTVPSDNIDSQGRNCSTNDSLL
How it was run: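 Cells (CHO, stable ADRB2 overexpression) incubated 18-20hr at 37C; compounds added from DMSO; agonist mix (1nM isoproterenol, 100uM IBMX, 25uM Ro-20-1724) added; 0.5hr RT; d2-cAMP and anti-cAMP-cryptate added; 1hr RT; 665/615 nm read.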

[19] = target: D(2) dopamine receptor (Homo sapiens) (UniProt P14416); test: Dopamine D2 receptor (DRD2) small molecule antagonists, cell-based qHTS assay (AID 1963595; active means well fitted inhibition curve with a large enough effect in the signal ratio in the repeat runs, with a control signal flat; the % refers to the signal ratio)
Chain of D(2) dopamine receptor (Homo sapiens) (P14416 whole entry, looked up): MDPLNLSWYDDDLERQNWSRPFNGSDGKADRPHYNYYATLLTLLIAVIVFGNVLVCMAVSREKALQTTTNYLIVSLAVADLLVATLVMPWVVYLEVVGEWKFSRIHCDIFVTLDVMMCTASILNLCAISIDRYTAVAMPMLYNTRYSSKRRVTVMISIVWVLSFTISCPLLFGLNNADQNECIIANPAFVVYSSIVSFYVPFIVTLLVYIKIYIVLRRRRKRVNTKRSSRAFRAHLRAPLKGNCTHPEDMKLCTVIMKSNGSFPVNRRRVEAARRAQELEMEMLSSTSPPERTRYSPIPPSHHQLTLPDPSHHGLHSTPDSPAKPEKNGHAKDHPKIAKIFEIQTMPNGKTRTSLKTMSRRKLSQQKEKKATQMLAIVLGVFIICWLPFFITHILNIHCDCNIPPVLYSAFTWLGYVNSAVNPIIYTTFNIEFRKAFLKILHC
How it was run: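 Human DRD2 antagonist qHTS measuring cAMP by HTRF. The cells are exposed to compound for 10 min, then to NKH477 (200 nM) and quinpirole (12 nM) for 30 min at RT, with Ro20-1724 (0.1 mM) present throughout.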

[20] = target: D(2) dopamine receptor (Homo sapiens) (UniProt P14416); test: Dopamine D2 receptor (DRD2) small molecule agonists, cell-based qHTS assay (AID 1963594); further: nearly all actives have a fitted effect of over 35% in size
How it was run: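 HEK293 cells stably expressing human DRD2, pre-treated with PDE inhibitor Ro20-1724 (0.1 mM final) and compound 10 min at room temperature, then stimulated with NKH477 (200nM […]) for 30 min. cAMP read by HTRF (665/620 nm).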
On the % scale 0 is the no-effect control and ±100 the full control effect.

OCCC(F)(F)C(F)(F)C(F)(F)C(F)(F)C(F)(F)C(F)(F)C(F)(F)C(F)(F)F
inactive: Potency [1] | Potency [2] | Potency [3] | outcome [4] | outcome [5] | Potency [6] | Potency [7] | Potency [8] | Potency [9] | Potency [10] | Potency [11] | Potency [12] | Potency [13] | Potency [14] | Potency [15] | Potency [16] | Potency [17] | Potency [18] | Potency [19]

C=CCc1ccccc1OCC(O)CNC(C)C (stereo unspecified)
inactive: Potency [1] | Potency [2] | Potency [3] | outcome [4] | outcome [5] | Potency [6] | Potency [7] | Potency [8] | Potency [9] | Potency [10] | Potency [11] | Potency [12] | Potency [13] | Potency [14] | Potency [15] | Potency [16] | Potency [17] | Potency [20] | Potency [19]

CC(C)=CCC/C(C)=C/CC/C(C)=C/CCC(=O)OC/C=C(\C)CCC=C(C)C
inactive: Potency [1] | Potency [2] | Potency [3] | outcome [4] | outcome [5] | Potency [6] | Potency [7] | Potency [8] | Potency [9] | Potency [10] | Potency [11] | Potency [12] | Potency [13] | Potency [14] | Potency [15] | Potency [16] | Potency [17] | Potency [20] | Potency [19]

C=CC(C)(O)CCCC(C)CCCC(C)CCCC(C)C (stereo unspecified)
inactive: Potency [1] | Potency [2] | Potency [3] | outcome [4] | outcome [5] | Potency [6] | Potency [7] | Potency [8] | Potency [9] | Potency [10] | Potency [11] | Potency [12] | Potency [13] | Potency [14] | Potency [15] | Potency [16] | Potency [18] | Potency [20] | Potency [19]

CN1C(=O)c2ccc([N+](=O)[O-])cc2C1=O
inactive: Potency [1] | Potency [2] | Potency [3] | outcome [4] | outcome [5] | Potency [6] | Potency [7] | Potency [8] | Potency [9] | Potency [10] | Potency [11] | Potency [12] | Potency [13] | Potency [14] | Potency [15] | Potency [16] | Potency [17] | Potency [18] | Potency [19]

S=c1[nH][nH]c(=S)s1
inactive: Potency [1] | Potency [2] | Potency [3] | outcome [4] | outcome [5] | Potency [6] | Potency [7] | Potency [8] | Potency [9] | Potency [10] | Potency [11] | Potency [12] | Potency [13] | Potency [14] | Potency [15] | Potency [16] | Potency [18] | Potency [20] | Potency [19]

Cc1c(Cl)cccc1[N+](=O)[O-]
inactive: Potency [1] | Potency [2] | Potency [3] | outcome [4] | outcome [5] | Potency [6] | Potency [7] | Potency [8] | Potency [9] | Potency [10] | Potency [11] | Potency [12] | Potency [13] | Potency [14] | Potency [15] | Potency [16] | Potency [17] | Potency [20] | Potency [19]

O=C(Nc1cccc(C2=NCCN2)c1)Nc1cccc(C2=NCCN2)c1
inactive: activity change, negative = cytotoxicity [1] 19.9% [at 19 µM] | activity, positive = activation [2] -4.28% [at 19 µM] | activity change [3] -0.181% [at 11.8 µM, hits give high values] | activation [4] -0.538% [at 15.8 µM] | activation [5] 2.04% [at 11.8 µM] | activation [6] -0.295% [at 13.5 µM] | activation [7] -1.12% [at 13.6 µM] | activity change, negative = cytotoxicity [8] 1.91% [at 13.5 µM] | activity change, negative = cytotoxicity [9] 0.748% [at 13.5 µM] | activity change, negative = cytotoxicity [10] -8.13% [at 13.5 µM] | activation [11] 1.58% [at 13.5 µM] | activity, negative = inhibition [12] -37.2% [at 12.7 µM] | activation [13] 1.02% [at 15.9 µM] | activity, negative = inhibition [14] -4.67% [at 12.6 µM] | activation [15] -0.0869% [at 15.8 µM] | activation [16] -0.37% [at 19 µM] | activity change, negative = inhibition [17] -6.62% [at 18.9 µM] | activation [20] -15.4% [at 19 µM] | activity change, negative = inhibition [19] -4.58% [at 18.9 µM]

CC1(C)OC[C@@H](COC(=O)CCc2ccc(OC[C@@H](O)CNCCNC(=O)N3CCOCC3)cc2)O1
inactive: Potency [1] | Potency [2] | Potency [3] | outcome [4] | outcome [5] | Potency [6] | Potency [7] | Potency [8] | Potency [9] | Potency [10] | Potency [11] | Potency [12] | Potency [13] | Potency [14] | Potency [15] | Potency [16] | Potency [17] | Potency [20] | Potency [19]

CCOC(=O)/C=C/C(=O)OCC
inactive: Potency [1] | Potency [2] | Potency [3] | outcome [4] | outcome [5] | Potency [6] | Potency [7] | Potency [8] | Potency [9] | Potency [10] | Potency [11] | Potency [12] | Potency [13] | Potency [14] | Potency [15] | Potency [16] | Potency [17] | Potency [18] | Potency [19]

CCCCCCCC(C)=O
inactive: Potency [1] | Potency [2] | Potency [3] | outcome [4] | outcome [5] | Potency [6] | Potency [7] | Potency [8] | Potency [9] | Potency [10] | Potency [11] | Potency [12] | Potency [13] | Potency [14] | Potency [15] | Potency [16] | Potency [17] | Potency [20] | Potency [19]

O=[N+]([O-])c1cccc(I)c1
inactive: Potency [1] | Potency [2] | Potency [3] | outcome [4] | outcome [5] | Potency [6] | Potency [7] | Potency [8] | Potency [9] | Potency [10] | Potency [11] | Potency [12] | Potency [13] | Potency [14] | Potency [15] | Potency [16] | Potency [18] | Potency [20] | Potency [19]

Cc1nc2ccc(Cl)cc2[nH]1
inactive: Potency [1] | Potency [2] | Potency [3] | outcome [4] | outcome [5] | Potency [6] | Potency [7] | Potency [8] | Potency [9] | Potency [10] | Potency [11] | Potency [12] | Potency [13] | Potency [14] | Potency [15] | Potency [16] | Potency [18] | Potency [20]
